This is an account of results in PubChem BioAssay (NCI).

About 83,000 compounds went through this panel and 20% of them were active in at least one assay; those are over-represented in the sample as a whole.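 Activity criterion: percent growth below 10, measured after cells in 96-well plates were exposed to a single compound concentration for 48 hours.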 Activity calls are given as the source filed them.

This experiment relates to OVCAR-8 ovarian. As to the kind of experiment: NCI-60 one-dose screen, 48 h (100 = growth as untreated, 0 = no growth, -100 = all killed). Particulars: 10 µM unless noted.
Take `CC1=C2C(=C[C@@](C)(CO)[C@@H]2OC(=O)N(C)CCN(C)C(=O)OC(C)(C)C)C(=O)[C@](C)(O)C12CC2`: the growth is 36.6% (inactive).
Take `CC(=O)N1N=C(CCC(=O)c2nc3ccc([N+](=O)[O-])cc3[nH]2)OC1c1ccc(O)cc1` (centres undefined): the growth is 105% (inactive).
Turning to `CC1CCc2cc(F)cc3c(=O)c(C(=O)O)cn1c23` (centres undefined), the growth was 97.5% (inactive).
As for `OCCOCC(F)(F)F`, the figure is 116% (inactive).
Regarding `O=C(O)c1cn(C2CC2)c2cc(N3CCN(C(=O)CSc4nc(NS(=O)(=O)c5ccccc5)cc(=O)[nH]4)CC3)c(F)cc2c1=O`, the growth was 98.5% (inactive).
The same measure for `c1coc(CSc2ncnc3nc[nH]c23)c1`: 90.3% (inactive); for `CN(C)CC/C=C1\c2ccccc2Sc2ccc(Cl)cc21`: 69.2% (inactive); for `O=C(COc1ccc(Cl)cc1)N1CCN(Cc2ccc3c(c2)OCO3)CC1`: 91.8% (inactive).
The same measure for `COc1cc(NS(=O)(=O)c2ccc(N)cc2)ncn1`: 102% (inactive); for `COC(OC)C1(c2ccccc2)NC(=O)NC1=O` (centres undefined): 103% (inactive); for `CC(=O)Nc1ccc(OC(=O)c2ccccc2O)cc1`: 110% (inactive).
The same measure for `COc1cccc(C2CC(c3cc(OC)c(OC)c(OC)c3)=NN2)c1` (centres undefined): 92.9% (inactive); for `COc1cc(C(=O)N2CCN(C(=O)c3cc(OC)c(OCc4ccccc4)cc3N)CC2)c(N)cc1OCc1ccccc1`: 106% (inactive).
On to `COc1cc2c(cc1OCCCCC(=O)Nc1ccc(-c3nc4ccccc4s3)cc1)N=C[C@@H]1CCCN1C2=O`, for which the growth was -8.71% (active).
As for `C=C1C(=O)O[C@H]2[C@H]1CC/C(COC(=O)c1cccc3ccccc13)=C\CC[C@@]1(C)O[C@@H]21`, the figure is -42.8% (active); as for `COc1ccccc1S(=O)(=O)Nc1ccc2c3c(cc(-c4ccoc4)nc13)C(=O)N2C`, 70.5% (inactive); as for `C=C1c2c(Cl)ccc(O)c2C(O)=C2C(=O)[C@]3(O)C(O)=C(C(N)=O)C(=O)[C@@H](N(C)C)[C@@H]3[C@@H](O)[C@H]12`, 9.79% (active).
As for `CN1C(=O)C2(SCC(C(=O)NCC(=O)OC(C)(C)C)N2C(=O)C2CCCCC2)c2ccccc21` (centres undefined), the figure is 96% (inactive); as for `COc1ccc(/C=C/C(=O)c2ccc(-n3cc(CN4CCN(c5cc6c(cc5F)c(=O)c(C(=O)O)cn6C5CC5)CC4)nn3)cc2)cc1OC`, 39.7% (inactive); as for `O=C(Nc1ccc(Cl)c(Cl)c1)Nc1ccc(Cl)c([N+](=O)[O-])c1`, 10.9% (inactive).
As for `Cc1cc[n+](CCCC[n+]2ccc(C)cc2)cc1`, the figure is 108% (inactive); as for `Cc1cn(C2CC(F)C(CO)O2)c(=O)[nH]c1=O` (centres undefined), 90.4% (inactive); as for `COc1cc2ncnc(Oc3ccc(NC(=O)Nc4ccc(C5(C#N)CCCC5)cc4)c4ccccc34)c2cc1OC`, 0.585% (active).
Take `COC(=O)Nc1nc2ccc(Sc3ccccc3)cc2[nH]1`: the growth was 9.03% (active).
